CendR NRP1 mod: NRP-1/CendR interaction modulation; 360,000 compounds, 0.85% hits; FAM-RPARPAR peptide binding to NRP-1, fluorescence polarization; O14786; inhibition, % at 25 µM;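 active means inhibition or corrected inhibition above about 18%, plus a signal ratio from 0.5 to 1.5, limit read from the data, passing the limit was not always enough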
RAD54 branch: RAD54 (human) branch migration inhibition. AID 602329. inhibition, % at 10.4 µM. 360,000 compounds, 0.14% hits. RAD54 Holliday junction branch migration, FAM/BHQ fluorescence;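 active means mean normalized replicate activity at least 40 and at least half of replicates scoring 40 or more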;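 further: 0% = median of neutral control wells and 100% = median of positive control wells; inhibitors cause a drop in the FAM fluorescence signal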
FID counter: fluorescent intercalator displacement, NS3 helicase counter-screen | 290,000 compounds, 0.17% hits | inhibition, % at 7.9 µM | DNA fluorescent intercalator displacement, fluorescence; in the data active means inhibition above about 37%;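 further: 0% = vehicle and 100% = reference compound; higher means more ethidium bromide displaced from hairpin DNA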
miR-122 sensor: blocks miR-122 activity in Huh7 sensor cells. Huh7 miR-122 Renilla luciferase sensor, 48 h; neutral wells = 0, positive control = 100. 340,000 compounds, 0.3% hits. activation (reporter increase), % at 12.5 µM;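 active means mean replicate activation score at least 90 and every replicate individually at or above 90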;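 further: higher luciferase means less miR-122 activity so hits act as miR-122 inhibitors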
Glyco luc inh: blocks N-linked glycosylation in D54 reporter cells | 360,000 compounds, 0.23% hits | D54 ERlucT glycosylation luciferase reporter, 24 h; percent of 100 nM tunicamycin response | reporter increase, % at 12.5 µM | AID 588692;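 active means mean luciferase reporter signal, scaled so untreated is 0 and the glycosylation-blocking control 100, at or above a set limit in every replicate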;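 further: luciferase carries N-glycosylation sites so blocking glycosylation raises the light; 0% = median of neutral control wells and 100% = median of 100 nM tunicamycin wells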
RAD52 inh: blocks human RAD52 DNA annealing | AID 651710 | recombinant RAD52 DNA annealing, FRET fluorescence | inhibition, % at 18.7 µM | 360,000 compounds, 0.46% hits | P43351;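 active means every replicate showing at least 50% inhibition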
Target sequence (P43351 whole entry, looked up): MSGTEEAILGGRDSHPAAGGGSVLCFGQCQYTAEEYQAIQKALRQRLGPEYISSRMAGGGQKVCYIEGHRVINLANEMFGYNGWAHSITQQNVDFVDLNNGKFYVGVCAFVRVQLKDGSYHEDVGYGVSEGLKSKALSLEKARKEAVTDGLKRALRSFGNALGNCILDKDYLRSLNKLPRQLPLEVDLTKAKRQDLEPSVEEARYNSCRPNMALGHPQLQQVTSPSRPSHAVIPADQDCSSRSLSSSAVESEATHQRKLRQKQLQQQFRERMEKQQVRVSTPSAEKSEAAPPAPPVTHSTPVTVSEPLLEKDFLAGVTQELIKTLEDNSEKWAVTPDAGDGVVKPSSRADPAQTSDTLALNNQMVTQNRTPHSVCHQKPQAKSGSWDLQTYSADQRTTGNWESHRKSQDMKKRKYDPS
RAD52 DNA ctr: binds DNA, flagging false RAD52 inhibitor hits. AID 652128. Salmon sperm DNA/acridine orange FP displacement, DNA binding. 1,000 compounds, 8% hits. AC50, µM. shares compounds with RAD52 inh;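 active means fitted half-maximal concentration for signal loss at or below twice the highest dose tested, in every separate run, actives reach about 64 µM in these data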
Active calls of the source: *; i = inactive; ? = inconclusive; · = no result shown; ! = a repeat was not active; [ ] = remark or other dose. Shown are actives, neighbours in structure and some others; about 1.5% of the full set was active somewhere.

SMILES | CendR NRP1 mod | RAD54 branch | FID counter | miR-122 sensor | Glyco luc inh | RAD52 inh | RAD52 DNA ctr
FC(F)(F)c1cc(CCN2CCNC[C@H]2Cc2cccc3ccccc23)cc(C(F)(F)F)c1 | -8 | 16 | · | · | -2 | 60* | i
C[C@@H]1CN([C@H](C)CO)C(=O)c2cc(C#Cc3ccc(F)cc3)cnc2O[C@H]1CN(C)S(C)(=O)=O | · | 7 | · | -9[16.7 µM] | · | -16 | ·
COc1ccccc1NC(=O)c1ccc(S(=O)(=O)NCc2ccco2)cc1 | 5 | 3 | -21 | 28 | 0 | -4 | ·
COc1ccc(/C=N/Nc2nc(-c3cccc(S(=O)(=O)N4CCCC4)c3)cs2)c(OC)c1 | -8 | · | -1 | · | -8 | 96* | i
COc1cc(NCCCCC(C)N)c2nccc(C)c2c1 (configuration not stated) | 9 | 10 | · | 7 | -1 | 76* | i
CCN1CCN(Cc2ccc(NC(=O)c3cc(NC(=O)c4ccno4)cc(OC)c3)cc2C(F)(F)F)CC1 | -2 | 1 | · | -8 | -4 | 57*! | i
C[n+]1c2n(c3ccccc31)N=C(c1cc(C(C)(C)C)c(O)c(C(C)(C)C)c1)CS2 | -1 | · | 14 | 2 | 12 | 60* | i
OCCN1CCN(CC/C=C2/c3ccccc3Sc3ccc(C(F)(F)F)cc32)CC1 | 5 | 8 | · | 1 | -5 | 58* | i
CN1CCC(N(C)C(=O)/C=C/c2cn(-c3ccccc3)nc2-c2cccs2)CC1 | -8 | · | 22 | · | -4 | 71* | i
CCCCN1CC[C@H]2C=CC[C@@H](C(=O)NCCc3ccccc3)[C@H]2C1=O | 14 | -19 | · | -7 | 0 | -8 | ·
COC(=O)C1=C(C)N(Cc2ccc(C(F)(F)F)cc2)C(=NCc2ccc(C(F)(F)F)cc2)NC1c1ccccc1 (configuration not stated) | · | · | · | · | · | 59* | i
Cc1ccc(F)cc1S(=O)(=O)N[C@@H]1CCN(Cc2cccc3[nH]ccc23)C1 | · | 2 | · | · | · | 12 | ·
Cc1cc(C)nc(/N=C(\N)Nc2ccc(S(=O)(=O)O)cc2)n1 | 12 | · | 3 | -5 | 1 | -8 | ·
O=C(O)c1cnn(-c2ccccc2)c1-c1ccccc1 | 4 | -12 | -3 | -3 | 0 | · | ·
Cc1ccc(S(=O)(=O)Nc2ccc3c(c2)CC(=O)N([C@H](C)CO)C[C@H](C)[C@@H](CN(C)S(=O)(=O)c2cccs2)O3)cc1 | · | 8 | · | 18[16.7 µM] | · | 9 | ·
CC1CCN(CCOCCOc2ccc(Cl)cc2Br)CC1 | 2 | 4 | 16 | 8 | 0 | 52* | i
C[C@H](CO)N1C[C@H](C)[C@H](CN(C)C(=O)Nc2ccccc2)Oc2ncc(Br)cc2C1=O | · | -2 | · | 4[16.7 µM] | · | 12 | ·
Cc1ccc2c(c1)c1c(n2CC(O)CNC(C)(C)C)CCCC1 (configuration not stated) | 9 | 12 | 25 | 6 | 4 | 52* | i
Cc1ccc(-c2ccc3c(c2)O[C@@H](CN(C)Cc2ccc(C(=O)O)cc2)[C@@H](C)CN([C@@H](C)CO)S3(=O)=O)cc1 | · | 3 | · | -7[16.7 µM] | · | 14 | ·
CCOC(=O)Nc1ccc2c(c1)N(C(=O)CN1CCN(C)CC1)c1ccccc1S2 | -8 | 2 | 12 | · | -1 | · | ·
CCN(CC)CCN1CCn2c3c(c4cc(C)ccc42)CCCC31 (configuration not stated) | -7 | · | 22 | · | 3 | 63* | i
O=C(N/N=C/c1ccccc1)C(O)c1ccccc1 (configuration not stated) | -14 | 4 | -2 | 11 | 1 | -13 | ·
CN(C)CCCNC(=O)/C(=C\c1ccc(-c2ccc(Br)cc2)o1)NC(=O)c1ccccc1 | 0 | ? | 21 | 0 | -6 | 62* | i
CCN(CC)CCN(C(=O)c1ccc(C(=O)c2ccccc2)cc1)c1nc2c(OC)cccc2s1 | 6 | 12 | 9 | -4 | 1 | 61* | i
C[C@@H]1CN([C@@H](C)CO)C(=O)c2cccc(NC(=O)c3ccncc3)c2O[C@@H]1CN(C)CC1CCCCC1 | · | -5 | · | -1[16.7 µM] | · | -6 | ·
CN1CCN(CCCNC(=O)c2ccc(/C=C3\Oc4ccccc4N(Cc4ccccc4F)C3=O)cc2)CC1 | -3 | 31 | 33 | · | -4 | 96* | i
COc1ccc(NC(=O)N(C)C[C@@H]2Oc3ccc(NC(=O)Cc4ccccc4)cc3C(=O)N([C@H](C)CO)C[C@H]2C)cc1 | · | 3 | · | -3[16.7 µM] | · | 14 | ·
CCOC(=O)c1ccc(NS(=O)(=O)c2cc(-c3nnnn3CC)ccc2OC)cc1 | 7 | 5 | -18 | 4 | 0 | · | ·
OC(CON=C1c2ccccc2-c2ccccc21)CN1CCNCC1 (configuration not stated) | -13 | 72* | 20 | -7 | 16 | 70* | i
